SUMO Mot1 rescue: SUMOylation pathway inhibition by Mot1-301 growth rescue. S. cerevisiae Mot1-301 growth rescue, ATP luminescence, 38.5C; percent above DMSO median, 100 means doubled. growth rescue, % at 18.8 µM. 320,000 compounds, 1% hits. AID 2716;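 active = every valid replicate shows activation above 250% relative to neutral control wells; inactive = the rest, any valid replicate at or below 250%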
ALR inh: inhibitors of human sulfhydryl oxidase ALR | 290,000 compounds, 3.8% hits | P55789 | inhibition, % (concentration not given with the values) | purified ALR, DTT oxidation, H2O2 HRP-luminol luminescence;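 active = mean replicate inhibition above about 79%, with every replicate also reaching it, limit read from the data; inconclusive = only one of the two criteria met; inactive = mean below limit and not every replicate reaching it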
VLA-4 inh: inhibition in a human VLA-4 binding assay; P13612; VLA-4 expressing cells, ligand binding flow cytometry; inhibition, % (about 7 µM as worked out from the volumes in the protocol); 330,000 compounds, 0.2% hits; in the data active = inhibition above about 50%
Target sequence (P13612 whole entry, looked up): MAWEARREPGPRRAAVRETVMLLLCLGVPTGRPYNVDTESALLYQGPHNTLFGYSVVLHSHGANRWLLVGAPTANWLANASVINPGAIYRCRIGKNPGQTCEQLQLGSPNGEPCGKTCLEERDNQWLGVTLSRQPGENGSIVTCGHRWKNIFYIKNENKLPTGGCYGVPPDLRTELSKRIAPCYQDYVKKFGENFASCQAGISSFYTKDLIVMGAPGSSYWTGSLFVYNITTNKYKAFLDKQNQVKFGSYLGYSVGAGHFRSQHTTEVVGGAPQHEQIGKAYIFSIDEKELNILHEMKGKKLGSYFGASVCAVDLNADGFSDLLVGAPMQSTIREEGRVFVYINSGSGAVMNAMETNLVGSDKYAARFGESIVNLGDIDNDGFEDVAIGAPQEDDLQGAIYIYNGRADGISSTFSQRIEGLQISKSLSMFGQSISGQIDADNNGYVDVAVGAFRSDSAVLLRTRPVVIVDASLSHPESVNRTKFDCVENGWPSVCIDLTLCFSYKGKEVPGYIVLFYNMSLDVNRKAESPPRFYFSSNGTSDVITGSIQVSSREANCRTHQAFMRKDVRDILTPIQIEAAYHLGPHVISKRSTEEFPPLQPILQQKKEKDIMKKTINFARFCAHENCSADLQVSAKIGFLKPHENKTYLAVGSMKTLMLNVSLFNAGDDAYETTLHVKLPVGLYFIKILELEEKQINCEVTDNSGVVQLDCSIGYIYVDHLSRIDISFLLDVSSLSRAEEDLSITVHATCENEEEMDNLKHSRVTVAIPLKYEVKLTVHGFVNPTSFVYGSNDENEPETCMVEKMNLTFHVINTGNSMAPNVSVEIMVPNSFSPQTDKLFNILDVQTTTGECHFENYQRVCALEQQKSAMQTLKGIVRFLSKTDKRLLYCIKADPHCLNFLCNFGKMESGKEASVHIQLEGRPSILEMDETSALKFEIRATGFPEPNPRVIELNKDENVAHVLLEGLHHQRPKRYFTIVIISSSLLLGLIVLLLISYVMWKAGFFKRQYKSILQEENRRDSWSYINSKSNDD
Efflux pump mplx: inhibitors of Candida antifungal efflux pumps expressed in yeast. AID 485275. S. cerevisiae Candida pump triplex, Nile Red efflux. inhibition, % at 10 µM. 330,000 compounds, 0.44% hits;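 active = plate passing quality check with inhibition over a set limit, or well fluorescence over plate mean plus 4 SD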;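 note: Nile Red retained in pooled yeast measured as flow cytometry median fluorescence; higher means more Nile Red kept so more efflux inhibition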
Bfl-1 A1 inh: inhibitors of the anti-apoptotic protein A1, read as caspase activation | MEF A1-2A-BIM cells, Caspase-Glo 3/7 luminescence, 3 h; percent of clofoctol response, vehicle zero | caspase activation, % (test concentration not listed) | 330,000 compounds, 0.066% hits | AID 2462;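 active = over half of replicate activation scores above 10%, or exactly half above 10 with the replicate mean above 10; inconclusive = replicate mean below 10 yet half the replicates above 10; inactive = over half of replicates below 10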
AHR act: activators of human aryl hydrocarbon receptor. P35869. AHR-responsive luciferase reporter cells, luminescence. activation, % at 5 µM. 320,000 compounds, 2.5% hits. AID 2796; in the data active = activation above about 47%
Each line names hits and unclear results; the compound was inactive in the other large screens. A selection: hits, their analogues and other compounds. The true share with any hit is near 7.2%.

COc1cnn(-c2ccccc2)c(=O)c1SCc1ccc(Cl)cc1Cl	ALR inh 97.8
C1CCC(OCCN2CCN(CCOC3CCCCC3)CC2)CC1	none
COc1ccccc1N1C(=O)c2ccccc2NC1c1cc(OC)c(OC)c(OC)c1 (stereo not given)	none
COC(=O)Nc1ccc(S(=O)(=O)N2CCC(C(=O)N(C)C3CCCCC3)CC2)cc1	ALR inh 92
O=C(Cn1[nH]c(=O)c2ccccc2c1=O)OCC(=O)N1CCc2ccccc2C1	Bfl-1 A1 inh 8.3
COc1ccccc1C(c1nnnn1CCc1ccccc1)N1CCN(c2ccccc2)CC1 (stereo not given)	none
CC(C)(C)c1ccc(/C=N/Nc2cccc(C(=O)O)c2)cc1	none
Cc1ccc2c([N+](=O)[O-])cccc2n1	none
COc1ccccc1NC(=O)Nc1cc(NC(=O)Nc2ccccc2OC)c(C)nc1C	AHR act 49
CCN(CC)C(=O)[C@H]1C[C@H](CC(=O)NCCC2=CCCCC2)C(=O)N2CCc3c([nH]c4cc(CCC(=O)N(C)C)ccc34)[C@]12C	none (no result: SUMO Mot1 rescue, ALR inh, VLA-4 inh, Bfl-1 A1 inh, AHR act)
CCOC(=O)C1=C(SCC(=O)Nc2ccccc2)NC(=O)C(C#N)C12CCCCC2 (stereo not given)	ALR inh 89
O=C(C1CCOCC1)N1CCCC(N2CCN(c3cccc(Cl)c3)CC2)C1 (stereo not given)	none
Cc1ccc(NC(=O)Cn2c(=O)oc3cc(S(=O)(=O)N4CCC(C)CC4)ccc32)cc1C	none (no result: ALR inh)
Cc1cccc(NC2SC(=O)N(c3ccccc3)C2=O)c1 (stereo not given)	none
COc1ccc(Cc2nnc(NC(=O)Nc3ccccc3)s2)cc1OC	none
COc1cccc(-c2cc(N3C(=O)Nc4ccccc4N3O)n[nH]2)c1	none
CN(C)CC(C)(C)CN=Cc1c(O)[nH]c2ccccc12	ALR inh 99
CCOc1ccc(CCNC(=O)C2(c3ccccc3)CC2)cc1OCC	none
Cc1cc(C)cc(NC(=O)c2ccc3nc[nH]c3c2)c1	none
COC(=O)c1cn[nH]c1NC(=S)Nc1ccc(Cl)c(Cl)c1	AHR act 48
COc1ccccc1N1CCN(C(=O)Cc2ccc(Cl)cc2)CC1	none (no result: ALR inh)
COc1cccc(N2CCN(C(=O)CNC(=O)c3sc4ccccc4c3Cl)CC2)c1	none
Cc1ccc(-n2nc3c(c2NC(=O)c2cccs2)CS(=O)(=O)C3)c(C)c1	none
CCOc1ccccc1C(=O)NCC(=O)N1CCN(Cc2ccc3c(c2)OCO3)CC1	none
CN1CCN(c2oc(COc3ccc(-c4ccccc4)cc3)nc2C#N)CC1	SUMO Mot1 rescue 563
Cc1cc2c(C)nc(Cc3ccccc3)nc2o1	AHR act 54
CCOC(=O)CCCCCC(=O)Nc1ccc2c(c1)C(=O)N([C@H](C)CO)C[C@@H](C)[C@H](CN(C)S(=O)(=O)c1cn(C)cn1)O2	none
COc1ccc(/C=C(/C#N)C(=O)Nc2cccc([N+](=O)[O-])c2)cc1C(=O)O	ALR inh 97
O=C(Nc1cccc(-c2csc(Nc3cccc(C(F)(F)F)c3)n2)c1)c1ccccc1	none
Nc1nnc(SCC(=O)Nc2ccc(S(=O)(=O)N3CCOCC3)cc2)s1	ALR inh 96
COc1ccc(C2=CC3=C(Br)C(=O)C(C)(O)C(=O)C3=CO2)cc1 (stereo not given)	ALR inh 90
CCOc1ccc(N2C(=O)CC(Sc3nc4ccc(OCC)cc4s3)C2=O)cc1 (stereo not given)	none
Fc1ccc(-n2[nH]nnc2=S)cc1N1CCCC1	ALR inh 82
CCN(C(=O)Cn1cc(C(F)(F)F)ccc1=O)c1c(N)n(Cc2ccccc2)c(=O)[nH]c1=O	none
CCC(=O)NC(=S)Nc1ccc(NC(=O)c2cc3ccccc3o2)c(OC)c1	none
Cc1ccc(-n2nc(C)c3c2OC(N)=C(C#N)C3c2ccncc2)cc1 (stereo not given)	none
O=C(C[C@H]1C[C@H](C(=O)N2CCOCC2)[C@@]2(CCC3CCCC3)c3[nH]c4ccc(Cl)cc4c3CCN2C1=O)NCC12CC3CC(CC(C3)C1)C2	none (no result: SUMO Mot1 rescue, ALR inh, VLA-4 inh, Bfl-1 A1 inh, AHR act)
CCOCc1c(C(=O)NC2CCCCCC2)oc2ccccc12	none
CCOc1ccc(Cn2ccnc2)cc1[N+](=O)[O-]	AHR act 63.6 (no result: ALR inh)
COc1cc(/C=C2\C(=N)N3N=C(S(C)(=O)=O)SC3=NC2=O)ccc1OS(=O)(=O)c1ccccc1	ALR inh 91
COc1cc(/C=N/NC(=O)/C(=C/c2ccccc2)CCO)ccc1O	ALR inh 99.3
O=C(Nc1ccc2c(c1)OCO2)c1cccc(S(=O)(=O)N2CCCC2)c1	AHR act 107.1
c1ccc(-c2cc(N3CCCCCC3)n[nH]2)cc1	ALR inh 98
Cc1cc(C)c(S(=O)(=O)Nc2ccc(N(C)C)cc2)c(C)c1-n1cnnn1	ALR inh 99
COc1ccc(Br)cc1/C=N/Nc1cccc(C(=O)O)c1	none (no result: ALR inh)
Cc1ccc(-n2c(SCC(=O)O)nc3sc4c(c3c2=O)C(C)CCC4)cc1 (stereo not given)	ALR inh 98
CCc1cc(-c2n[nH]c(=S)n2C(C)c2ccccc2)cs1 (stereo not given)	ALR inh 94
CCCCn1c(NCc2ccc3c(c2)OCO3)nc2ccccc21	ALR inh 92.1
Oc1[nH]c2ccccc2c1C=Nc1ccccc1	none (no result: ALR inh)
CCC1(C)N=C(N)Nc2nc3cc(C)c(C)cc3n21 (stereo not given)	ALR inh 99.2
O=C1Nc2ccc([N+](=O)[O-])cc2OC1CCN1CCN(c2ccccc2)CC1 (stereo not given)	ALR inh 94
COc1ccccc1OCC(=O)NCCS(=O)(=O)N1CCN(c2ccc(F)cc2)CC1	none
COc1ccccc1/C=C/C(=O)Nc1cccc(C(C)=O)c1	none
COc1ccccc1N1CCN(S(=O)(=O)c2cnc[nH]2)CC1	ALR inh 98.0
Cc1ccc(-c2nc(-c3ccc(Cl)cc3)sc2CC(=O)O)c(C)c1	ALR inh 98.6 (no result: SUMO Mot1 rescue)
CCCCCCc1c(C)nc(-n2[nH]c(C)c(CCO)c2=O)[nH]c1=O	ALR inh 85.6
COc1ccccc1/C=C/C=N/Nc1cccc(C(=O)O)c1	ALR inh 98.5
CCCc1nnc(N2C(=O)c3cccc4cccc(c34)C2=O)s1	AHR act 73.3
CCN(c1ccc(NC(=O)COC(=O)CCC(=O)c2ccc(F)cc2)cc1)C(C)C	ALR inh 93.2
CC(=O)Oc1cc(O)c2c(=O)c(OC(C)=O)c(-c3ccc(OC(C)=O)c(OC(C)=O)c3)oc2c1	ALR inh 82
CCn1c2ccccc2c2cc(NC(=O)c3cc(C)on3)ccc21	AHR act 53
COc1ccc(-c2csc(NC3CCCCC3)n2)c(OC)c1	none
O=C(N/N=C/c1cccnc1)c1cc(-c2ccccc2Cl)nc2ccccc12	none
NCC(c1ccc(Cl)cc1Cl)c1c[nH]c2ccccc12 (stereo not given)	AHR act 65.2
CN(C)CCn1c2c(c(SCC(=O)Nc3ccc4c(c3)OCCO4)nc1=O)CCC2	ALR inh 97.5
CC(=O)Nc1ccc(S(=O)(=O)NC(C)C(=O)NC(C)c2ccccc2)cc1 (stereo not given)	ALR inh 99
COc1ccc(OC)c(/C=N/Nc2nncn2/N=C/c2cc(OC)ccc2OC)c1	AHR act 51
O=C(Nc1ccc(Cl)cc1C(F)(F)F)c1ccc(Cl)cc1	none

Screens (PubChem)
